Out of some 48,000 compounds screened, about 13,000 (27%) showed an effect of 50% or more. The list shows a part of the results.
test system: Wolbachia pipientis; assay: Anti-Wolbachia Cell-Based Screen; format: functional; set-up: scale not given: in the data most compounds retested in dose-response had high values; conditions: 5 µM

SMILES | Percent Effect [%]
COc1ccc(C2=CCN(C(=O)CN(C)CC(C)C#N)CC2)cc1 (stereo unspecified) | -3.041
COCCN1CCc2ncc(CNc3cc(N(C)C)ncn3)n2CC1 | -5.126
COCCn1ccc2c(NC(=O)c3n[nH]c4c3CCCC4)cccc21 | 111.2
CN(C)C(=O)c1cc(S(=O)(=O)N2CCCC2Cn2ccnc2)cn1C (stereo unspecified) | 11.52
CCC1CCCCN1Cc1ncc(-c2ccc(OC)cc2)o1 (stereo unspecified) | -15.61
COC(=O)c1ccc2c(-c3ccnc(N[C@@H](C)CO)n3)c[nH]c2c1 | 96.47
Cc1cccc(CN(Cc2cccnc2)C2CC(C)(C)NC(C)(C)C2)n1.O=C(O)CC(O)(CC(=O)O)C(=O)O | 68.09
CN(Cc1ccco1)C1CCC12CCN(C(=O)c1ccco1)CC2.O=C(O)C(F)(F)F (stereo unspecified) | -7.154
Cc1nc(C(=O)N2CCc3[nH]nc(Nc4ccccc4)c3C2)co1 | 140.3
CS(=O)(=O)c1ncc(CN2CCN3CCCC3C2)n1CC1CCCCC1 (stereo unspecified) | 0.5285
COc1cc(Oc2ncccc2C(F)(F)F)ccc1CN1CCCC1 | 7.614
O=C(CCC1CCCC1)N1CCC(O)(C(F)(F)F)C1 (stereo unspecified) | -0.53
Cc1cc(C)n(CC(=O)N2Cc3cnc(C(C)(C)C)nc3C2)n1 | -6.513
Cc1csc(C2(NC(=O)NCCN3CCOCC3)CCC2)n1 | -15.32
COc1ccc2c(ccn2CCC(=O)Nc2n[nH]c(C(C)C)n2)c1 | 80.39
CC(C)c1nncn1CCNC(=O)c1c(O)cc(F)cc1F | 158.6
CS(=O)(=O)CCC(=O)N(Cc1c(F)cccc1F)C1CCCC1 | -8.645
CN(C)CCOCC1CN(Cc2ccccn2)Cc2nnn(C)c21.O=C(O)C(F)(F)F.O=C(O)C(F)(F)F.O=C(O)C(F)(F)F (stereo unspecified) | 99.25
CC(C)CN1CC[C@@H]2[C@H](CC1)N(C(=O)c1ccccc1)CCS2(=O)=O.O=C(O)C(F)(F)F | -7.451
CC(COc1ccccc1)NCc1nc(-c2cccnc2)no1 (stereo unspecified) | -6.485
CCc1ncc(C(=O)N2CCN(c3nc(C)cc(OC)n3)CC2)s1 | -13.57
COC(=O)N1CCc2ccccc2C1C(=O)NCc1ccco1 (stereo unspecified) | 14.18

SMILES | Percent Effect [%]
COCC1CC2(CCN(C(=O)c3ccc(C)nc3)CC2)CO1.O=C(O)C(F)(F)F (stereo unspecified) | -3.949
Cc1ccc(-c2cn[nH]c2C2CCCN(c3cnccn3)C2)cc1 (stereo unspecified) | -26.5
CSc1ncc(CNCC2(N3CCCCC3)Cc3ccccc3C2)cn1 | -2.025
CC(C)(C(=O)N1CCC(CS(N)(=O)=O)CC1)c1ccccc1F | -25.38
O=C1OCCC1N1CCN(c2ccccn2)CC1 (stereo unspecified) | 0.5958
Cn1ccnc1SCCNC(=O)c1c[nH]nc1C1CCCCC1 | -10.23
COc1c(C)cnc(CN2CCC(N(C)C(C)C(N)=O)CC2)c1C (stereo unspecified) | -8.935
c1ccc(C2CN(C3CC3)CC3(CCN(Cc4ncc[nH]4)CC3)C2)cc1 (stereo unspecified) | -18.37
CCc1ccccc1OCCN1CCC(NS(C)(=O)=O)CC1 | 2.392
Cc1cc(C(=O)O)cc(S(=O)(=O)Nc2ccc3c(c2)OCO3)c1C | 13.44
CCn1cc(S(=O)(=O)N2CCCC3(CC=CNC3=O)C2)cn1 (stereo unspecified) | 97.1
Cc1noc(C)c1CN1CCc2ncnc(-c3cnn(C)c3)c2CC1.O=C(O)C(F)(F)F | 103.6
CCc1cnc(N2C[C@H]3C[C@H](C(=O)NC4CCC4)[C@@H](C2)O3)nc1 | -0.2357
CN(C)C(=O)N1CC[C@]2(O)CCN(C(=O)c3ccc(C#N)nc3)C[C@@H]2C1 | 0.1052
CNC(=O)CN1CCO[C@H]2CN(C(=O)C3CC3)C[C@H]21.O=C(O)C(F)(F)F | 8.052
O=C(CC1CC1)N1CCCC2(CCC(=O)N2CC2CC2)CC1 (stereo unspecified) | 113.9
O=C(O)C(F)(F)F.O=C(c1cnc2ccccc2c1)N1CCC2(CCN2c2ncccn2)C1 (stereo unspecified) | 69.16
CC(C)=CCC1(CO)CCCN(Cc2nccs2)C1 (stereo unspecified) | 1.266
COc1ccccc1C1(CNc2nnc(C)c(C)c2C#N)CCCC1 | -5.07
COc1ccc(-c2noc(Cn3cc4c(n3)CCC4)n2)c(OC)c1OC | 2
c1nc2c(c(N3CCOC(Cn4cncn4)C3)n1)CCC2 (stereo unspecified) | -6.426
CC1CCCN(S(=O)(=O)NCCCn2ccc3ccccc32)C1 (stereo unspecified) | -2.865

SMILES | Percent Effect [%]
CN(Cc1cccc(F)c1)C(=O)CN1CCCC(Cn2cncn2)C1 (stereo unspecified) | 16.73
O=C(c1ccc(CN2CCCC2)cc1)N1CCCC(n2cccn2)C1 (stereo unspecified) | 0.6704
CC(C)(N)c1cn(C2CCN(c3ncccc3Cl)CC2)nn1 | -9.362
c1cncc(-c2noc(CNC3CCCN(c4cccnn4)C3)n2)c1 (stereo unspecified) | -17.88
CCOCCN1CCN(Cc2nnc(C3CC3)o2)CC1 | -12.93
COCCN1CCCC2(CCN(c3cc(C)c(C#N)c(C)n3)C2)C1=O (stereo unspecified) | 99.04
Br.Cc1ccc(OCCSC2=NCCN2)cc1 | 1.775
Cc1ccccc1C(=O)N1CCOC(c2ncc(CN(C)C)[nH]2)C1 (stereo unspecified) | 53.49
O=C(O)C(F)(F)F.O=C1CC2(CCN(CCO)C2)CN1c1cccc(F)c1 (stereo unspecified) | 6.062
Cc1cccc(C2(O)CCN(C(=O)c3ccc(N(C)C)cc3)CC2)c1C | -4.914
Cc1nn(C)c(C)c1CCC(=O)N1CCN(CCn2cncn2)CC1 | 2.467
O=C(O)C(F)(F)F.O=C1N(CC2CCCC2)CCC12CCN(c1ncc(F)cn1)CC2 | 111.9
Cc1cccc(CN2C[C@@H]3CC[C@H](C2)N(Cc2c(C)noc2C)C3=O)n1 | -29.28
CCSCCC(=O)Nc1ncn(Cc2cccnc2)n1 | -3.764
CCOc1cc(Cl)c(CN2CCC3(CCCNC3=O)C2)cc1OC (stereo unspecified) | 104.3
CN(C)C(=O)COC[C@]12COC[C@H]1CN(Cc1ccco1)C2.O=C(O)C(F)(F)F | 94.75
COCCN1CCC(CNC(=O)C2(c3ccccc3)CCC2)C1 (stereo unspecified) | 100.1
Cc1ccc(C(=O)NCC(C)Cn2cccn2)c(=O)[nH]1 (stereo unspecified) | -11.2
CC(CNC(=O)c1ccc(C#N)cc1)N1CCc2ccccc21 (stereo unspecified) | -4.664
Cc1nc(C)n(CC2CCCN2c2ncnc3c2CCC3)n1 (stereo unspecified) | -5.699
Cc1noc(C)c1C(C)NC(=O)N1CCC(NC(=O)c2ccsc2)CC1 (stereo unspecified) | -3.825
Cl.Cn1ccnc1CNC(=O)c1ccnc(C2CCNCC2)c1 | 112.8

SMILES | Percent Effect [%]
Cc1nc(-c2ccc(S(=O)(=O)N3CCC=C(F)C3)cc2)co1 | 3.194
CCc1ccccc1C(=O)N1CCCC1CC(=O)c1cnn(C)c1 (stereo unspecified) | 88.86
CCC(c1nc(C(C)C)nn1-c1ccncc1C)n1cccn1 (stereo unspecified) | -1.289
Cc1cc(CN(C)c2nc(-c3ccccn3)nc3c2CCNCC3)n[nH]1 | -2.668
CC(C)NC(=O)C1CN(C(=O)c2cccs2)CC12CCOCC2 (stereo unspecified) | -10.16
CCS(=O)(=O)N1CCC(OCCCc2ccccc2)C1 (stereo unspecified) | -14.61
COCC(=O)N1CCC(c2cc(-c3ccc(N)nc3)cc(C)n2)CC1 | 134.8
Cc1cc(CNc2cccc(C(=O)N(C)c3ccccc3)c2)no1 | 2.006
Cl.Cl.OC(CN1CCN(Cc2ccccc2)CC1)C1CC1 (stereo unspecified) | 1.667
COc1ccc(-c2cc3cccn(CC(=O)N4CCOCC4)c-3n2)cc1 | 153.8
CCCN1CC[C@@H]2[C@@H](CO[C@H]2CNC(=O)c2nccn2C)C1.O=C(O)C(F)(F)F | -3.77
CCN1C(=O)CCC12CCN(S(=O)(=O)c1ccccc1)CC2 | -5.531
N#Cc1cccc(N2CCCC3(CN(C(=O)NC4CC4)CCO3)C2)c1 (stereo unspecified) | 4.321
CC(C)n1cc(CN(C)C[C@@H]2CCCN3CCCC[C@H]23)cn1 | 12.76
COCCN1C[C@@H](C)[C@@]2(COCCN(C(=O)Cc3ccccc3)C2)C1.O=C(O)C(F)(F)F | -3.108
CCc1cnc(CN(C(C)=O)C2CCN(CCc3ccccn3)C2)o1 (stereo unspecified) | 119.1
O=C(NCC1CC1)C1CN(Cc2cccs2)Cc2ccnn2C1 (stereo unspecified) | 124.8
Cc1cnn(CC2CCCN2C(=O)c2cccnc2N(C)C)c1 (stereo unspecified) | -3.738
Cc1ccc(OC2(C(=O)O)CCN(C(=O)c3nc(C)oc3C)CC2)cn1 | -0.6346
COc1ccc(CN2CC(O)CN(C(=O)C3CCC3)CC2=O)cc1 (stereo unspecified) | 125.6
O=C(Nc1cccc(N2CCCC2)c1)C1CCCN1c1nccs1 (stereo unspecified) | -13.09
COCCCn1ccc(NC(=O)NCCCNc2ccccc2)n1 | -2.159

SMILES | Percent Effect [%]
Cc1noc(C)c1CCC(=O)N1CCCC(n2cccn2)C1 (stereo unspecified) | 112.2
O=c1[nH]c(NCc2cccc(-c3ccccc3)c2)nc2c1CCNC2 | -0.2023
Cc1cc(CNCC2CCCN(C(=O)OC(C)(C)C)C2)no1 (stereo unspecified) | -1.865
O=C(O)C(F)(F)F.O=C(O)c1c(NC2CCC2)ncc2c1CCN(C1CCOC1)C2 (stereo unspecified) | -12.61
CCn1c(CN(C)CC(F)(F)F)nc2c(F)cccc21 | -13.63
COCC(=O)NC1CC2(CCN(CCO)CC2)c2ccccc21.O=C(O)C(F)(F)F (stereo unspecified) | 86.71
Cc1nc(-c2ccccc2)sc1CSC(C)C(N)=O (stereo unspecified) | -3.877
CC(C)NS(=O)(=O)c1cc(C(=O)O)cc(-c2ccccc2F)c1 | 2.884
O=C(c1ccc2[nH]nnc2c1)N1C[C@H](O)[C@]2(CCCO2)C1 | 107.9
CCCn1nc(C2CCNCC2)n(Cc2ccccc2)c1=O | -22.36
CC1CCC(NS(=O)(=O)CC(=O)Nc2ccc(N3CCCC3)cn2)CC1 (stereo unspecified) | -1.172
CC(NC1(CNS(C)(=O)=O)CCCC1)c1ccccc1 (stereo unspecified) | -3.236
Cn1cnc2c1CCN(CCCOc1ccc(S(C)(=O)=O)cc1)C2 | -0.429
COc1ccc(OCC(=O)NS(=O)(=O)c2cc(C)ccc2C)cc1 | 6.123
Cc1ccc(N2CC3(COCCN(Cc4ccccn4)C3)OCC2=O)s1.O=C(O)C(F)(F)F.O=C(O)C(F)(F)F (stereo unspecified) | -3.574
Cc1nn(C)c(Cl)c1C1CCCN1C(=O)c1cnn(C)c1C1CC1 (stereo unspecified) | 93.32
NC(=O)C1CCN(CC(=O)NCCc2c(F)cccc2F)CC1 | -5.279
Cn1cc(C(=O)N[C@@H]2CN(CC3CCOCC3)[C@@H]3CCCO[C@@H]32)cn1.O=C(O)C(F)(F)F | -2.907

Reference: ChEMBL document CHEMBL3988442, “University of Dundee, Small-Polar-MMV Screening Library” (2021)
